Active and inactive are the calls of the source. How the source made its calls: active means hit-call score of the fitted dose curve at least 0.9, where 1 is the maximum; inactive means score below 0.9.
Tests used:
[1] = ATG_CRE_CIS: Attagene CIS-FACTORIAL HepG2 Assay for human cAMP Responsive Element (CRE) binding protein 3 (AID 2282926); details: HepG2 CRE cis-reporter, Attagene multiplexed mRNA; actives raise or lower the signal
Method in brief: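 Liver-derived HepG2, transfected with a CRE-containing reporter panel, exposed 24 h; transcript levels sized and quantified by capillary electrophoresis of labelled amplicons; signal changes either way referenced to vehicle.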

[2] = target: CCAAT/enhancer-binding protein beta (Homo sapiens) (UniProt P17676); test: ATG_C_EBP_CIS: Attagene CIS-FACTORIAL HepG2 Assay for human CCAAT/Enhancer Binding Protein (C/EBP) beta (AID 2282927); details: HepG2 Attagene cis-factorial transcription factor reporter; actives raise or lower the signal
Chain of CCAAT/enhancer-binding protein beta (Homo sapiens) (P17676 whole entry, looked up): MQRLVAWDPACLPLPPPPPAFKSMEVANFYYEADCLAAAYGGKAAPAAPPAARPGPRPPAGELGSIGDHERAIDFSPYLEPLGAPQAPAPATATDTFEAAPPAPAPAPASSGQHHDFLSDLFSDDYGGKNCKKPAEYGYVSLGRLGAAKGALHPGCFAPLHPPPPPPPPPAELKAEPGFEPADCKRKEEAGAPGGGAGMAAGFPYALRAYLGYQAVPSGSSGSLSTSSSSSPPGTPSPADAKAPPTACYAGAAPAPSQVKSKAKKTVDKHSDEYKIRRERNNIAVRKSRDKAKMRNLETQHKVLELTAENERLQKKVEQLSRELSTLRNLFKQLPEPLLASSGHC
Method in brief: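 Following a 24 h incubation with test chemical, transfected HepG2 cells yielded RNA whose reporter transcripts were quantified by RT-PCR and fluorescent capillary electrophoresis, with DMSO serving as baseline for bidirectional fitting.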

[3] = ATG_CMV_CIS: Attagene CIS-FACTORIAL HepG2 Assay for human CMV (Internal Marker) (AID 2282928); details: HepG2 CMV promoter reporter, transcription factor profiling; actives raise or lower the signal;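 further: endpoint acts as a background internal control marker rather than a target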
Method in brief: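 Fluorescence intensity of RT-PCR-derived reporter fragments, resolved by capillary electrophoresis, gives the signal. HepG2 liver cells bearing transfected cis-element reporters were treated 24 h; activity in either direction was fit relative to DMSO-treated controls.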

[4] = ATG_DR4_LXR_CIS: Attagene CIS-FACTORIAL HepG2 Assay for human Liver X Receptor (LXR), DR4 submotif (AID 2282929); details: HepG2 Attagene DR4 cis-reporter, mRNA transcription; actives raise or lower the signal
Method in brief: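 The endpoint is DR4-element-driven reporter transcripts after 24 h chemical exposure of transfected HepG2 cells. These were measured via RT-PCR and capillary electrophoresis, and gain or loss of signal was fitted relative to DMSO controls.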

[5] = target: Aryl hydrocarbon receptor (Homo sapiens) (UniProt P35869); test: ATG_Ahr_CIS: Attagene CIS-FACTORIAL HepG2 Assay for human Aryl Hydrocarbon Receptor (Ahr) (AID 2282930); details: HepG2 AhR cis-factorial reporter transcription; actives raise or lower the signal
Chain of Aryl hydrocarbon receptor (Homo sapiens) (P35869 whole entry, looked up): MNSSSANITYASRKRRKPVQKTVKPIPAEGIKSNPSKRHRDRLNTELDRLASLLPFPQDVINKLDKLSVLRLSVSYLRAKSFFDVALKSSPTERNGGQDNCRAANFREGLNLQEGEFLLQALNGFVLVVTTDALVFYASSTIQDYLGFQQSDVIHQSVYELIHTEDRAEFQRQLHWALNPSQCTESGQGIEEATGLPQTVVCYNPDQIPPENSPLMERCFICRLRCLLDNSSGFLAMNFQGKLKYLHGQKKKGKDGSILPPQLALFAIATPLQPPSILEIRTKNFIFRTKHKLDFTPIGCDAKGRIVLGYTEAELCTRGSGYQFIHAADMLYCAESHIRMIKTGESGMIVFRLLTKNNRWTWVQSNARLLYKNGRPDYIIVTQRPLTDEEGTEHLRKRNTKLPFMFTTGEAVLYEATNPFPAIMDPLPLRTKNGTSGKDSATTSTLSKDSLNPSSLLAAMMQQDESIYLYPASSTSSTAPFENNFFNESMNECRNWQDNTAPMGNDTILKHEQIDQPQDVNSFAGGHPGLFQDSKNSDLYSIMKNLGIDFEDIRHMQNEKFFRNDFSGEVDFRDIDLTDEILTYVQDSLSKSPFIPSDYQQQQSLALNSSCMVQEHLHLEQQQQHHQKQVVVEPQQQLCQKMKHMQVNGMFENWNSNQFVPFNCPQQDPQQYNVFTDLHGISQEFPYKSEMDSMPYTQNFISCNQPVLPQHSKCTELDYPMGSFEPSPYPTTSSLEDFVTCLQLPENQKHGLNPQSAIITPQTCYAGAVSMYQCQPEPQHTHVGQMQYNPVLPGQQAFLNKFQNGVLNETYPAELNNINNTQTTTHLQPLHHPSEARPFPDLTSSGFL
Method in brief: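 Values derive from bidirectional fitting against DMSO negative control. Underlying signal: cis-element reporter mRNA in transiently transfected HepG2, harvested 24 h post-dose and measured by RT-PCR plus capillary electrophoresis.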

[6] = ATG_AP_2_CIS: Attagene CIS-FACTORIAL HepG2 Assay for human Activator Protein 2 (AP-2) (AID 2282932); details: HepG2 AP-2 cis-reporter, Attagene transcription factor profiling; actives raise or lower the signal
Method in brief: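 Cells (HepG2) transfected with promoter-driven reporter constructs, treated 24 h. Total RNA reverse-transcribed, reporter cDNA PCR-amplified, FAM-labelled by primer extension, digested, resolved by capillary electrophoresis. Activity fitted both directions versus DMSO.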

[7] = ATG_BRE_CIS: Attagene CIS-FACTORIAL HepG2 Assay for human Bone Morphogenetic Protein (BMP) Response Element (BRE) (AID 2282933); details: HepG2 BMP response element reporter, Attagene transcription factor profiling; actives raise or lower the signal
Method in brief: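 Multiplexed cis-reporter assay, HepG2, 24 h exposure. mRNA from reporter units quantified via RT-PCR/CE; DMSO baseline; bidirectional curve fit.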

[8] = target: Retinoic acid receptor alpha (Homo sapiens) (UniProt P10276); test: ATG_DR5_RAR_CIS: Attagene CIS-FACTORIAL HepG2 Assay for human Retinoic Acid Receptor Alpha (RARE), DR5 submotif (AID 2282934); details: HepG2 Attagene cis-factorial RARE DR5 reporter, mRNA; actives raise or lower the signal;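 on AC50: reporter responds to endogenous RAR alpha beta and gamma in HepG2 not RARA alone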
Chain of Retinoic acid receptor alpha (Homo sapiens) (P10276 whole entry, looked up): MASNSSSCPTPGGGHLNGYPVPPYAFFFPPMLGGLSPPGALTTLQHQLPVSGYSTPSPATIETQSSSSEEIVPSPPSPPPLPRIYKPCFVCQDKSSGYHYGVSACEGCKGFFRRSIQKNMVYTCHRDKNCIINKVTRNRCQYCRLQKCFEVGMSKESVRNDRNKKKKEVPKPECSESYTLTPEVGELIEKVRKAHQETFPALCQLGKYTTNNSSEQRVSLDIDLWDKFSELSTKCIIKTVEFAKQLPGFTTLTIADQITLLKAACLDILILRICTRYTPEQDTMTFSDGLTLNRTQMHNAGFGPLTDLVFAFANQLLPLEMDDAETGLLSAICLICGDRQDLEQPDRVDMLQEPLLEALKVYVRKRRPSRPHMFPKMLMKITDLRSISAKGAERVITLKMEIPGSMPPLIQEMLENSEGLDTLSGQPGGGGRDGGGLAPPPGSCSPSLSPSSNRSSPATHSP
Method in brief: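 Endpoint fitted in both directions relative to DMSO as negative control. It reflects DR5 cis-element reporter mRNA induction in transiently transfected HepG2 cells, measured 24 h after dosing through RT-PCR and fluorescent capillary electrophoresis.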

[9] = target: Transcription factor E2F1 (Homo sapiens) (UniProt Q01094); test: ATG_E2F_CIS: Attagene CIS-FACTORIAL HepG2 Assay for human E2F Transcription Factor 1 (AID 2282935); details: HepG2 Attagene cis-reporter, E2F reporter RNA transcripts; actives raise or lower the signal
Chain of Transcription factor E2F1 (Homo sapiens) (Q01094 whole entry, looked up): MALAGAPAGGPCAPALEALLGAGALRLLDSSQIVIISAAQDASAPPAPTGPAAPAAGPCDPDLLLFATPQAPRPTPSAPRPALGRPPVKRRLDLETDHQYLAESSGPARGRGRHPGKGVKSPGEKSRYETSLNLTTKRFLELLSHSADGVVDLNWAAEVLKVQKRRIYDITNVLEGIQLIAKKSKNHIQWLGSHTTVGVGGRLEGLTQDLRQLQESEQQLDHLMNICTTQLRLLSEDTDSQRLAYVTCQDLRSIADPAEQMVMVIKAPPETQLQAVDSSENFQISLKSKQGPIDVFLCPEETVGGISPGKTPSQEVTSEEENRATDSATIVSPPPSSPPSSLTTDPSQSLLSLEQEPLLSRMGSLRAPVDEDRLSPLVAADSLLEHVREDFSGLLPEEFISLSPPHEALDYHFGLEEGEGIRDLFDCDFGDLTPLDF
Method in brief: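 First, HepG2 cells were transfected with reporter transcription units. Next, they were dosed for 24 h. Then RNA was isolated, converted to cDNA, PCR-amplified, FAM-labeled, HpaI-digested and analyzed by capillary electrophoresis.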

[10] = ATG_AP_1_CIS: Attagene CIS-FACTORIAL HepG2 Assay for human Activator Protein 1 (AP-1) (AID 2282931); details: HepG2 Attagene cis-factorial AP-1 reporter mRNA; actives raise or lower the signal
Method in brief: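 Readout is reporter transcript level from endogenous transcription factor activity, quantified by RT-PCR with fluorescent primer extension and capillary electrophoresis. Transiently transfected HepG2 cells, 24 h exposure. Curves fitted both directions versus DMSO.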

Measured: AC50

Nc1nc(=S)c2[nH]cnc2[nH]1
active: [2] 100 µM | [3] 19 µM | [5] 66.3 µM
not listed: [10]
inactive: all other assays above

CCCCCCCCCCCCCCCCO
active: [8] 100 µM
not listed: [10]
inactive: all other assays above

CC(C)NCC(O)c1ccc(O)c(O)c1 (centres undefined)
active: [5] 64.9 µM
not listed: [8] | [10]
inactive: all other assays above

Cc1occc(=O)c1O
not listed: [8]
inactive: all other assays above

CC1=C(C)S(=O)(=O)CCS1(=O)=O
active: [2] 129 µM | [3] 143 µM
not listed: [8] | [10]
inactive: all other assays above

CCCCCCCCCCCCCCOS(=O)(=O)O
not listed: [8]
inactive: all other assays above

Cc1cn([C@H]2C=C[C@@H](CO)O2)c(=O)[nH]c1=O
not listed: [8] | [10]
inactive: all other assays above

CCCCCCCC(=O)OC
not listed: [8]
inactive: all other assays above

CN(C)CCCN1c2ccccc2Sc2ccc(Cl)cc21
active: [4] 9.33 µM
not listed: [8] | [10]
inactive: all other assays above

CC(=O)S[C@H](C(=O)N[C@H]1Cc2ccccc2[C@H]2CCC[C@@H](C(=O)O)N2C1=O)C(C)C
not listed: [8]
inactive: all other assays above

CCCCCCCCCC[N+](C)(C)[O-]
not listed: [8] | [10]
inactive: all other assays above

CC(C)COC(=O)CCCCC(=O)OCC(C)C
not listed: [10]
inactive: all other assays above

CS(=O)(=O)c1ccc([C@@H](C[C@H]2CCC(=O)C2)C(=O)Nc2cnccn2)cc1Cl
not listed: [8]
inactive: all other assays above

C#CC(O)C(CC)CCCC (centres undefined)
active: [2] 128 µM | [4] 161 µM | [6] 163 µM
not listed: [8] | [10]
inactive: all other assays above

CN(C)C(=O)NC1(c2ccccc2)CCN(CCC[C@]2(c3ccc(Cl)c(Cl)c3)CCCN(C(=O)c3ccccc3)C2)CC1
active: [1] 4.22 µM | [2] 5.22 µM | [4] 4.53 µM
not listed: [8] | [10]
inactive: all other assays above

c1ccc2occc2c1
active: [5] 21.7 µM
not listed: [8]
inactive: all other assays above

CCCCC(CC)CO (centres undefined)
not listed: [8]
inactive: all other assays above

O=C1O[C@H]([C@H](O)CO)C(O)=C1O
not listed: [8] | [10]
inactive: all other assays above

COC(=O)CCCC(=O)OC
not listed: [5] | [10]
inactive: all other assays above

OCC(CO)n1cnc(-c2ccc(F)cc2)c1-c1ccnc(Oc2ccccc2)n1
not listed: [8] | [10]
inactive: all other assays above

CCc1cc(C2=C(C(=O)O)N(c3ccccc3C(F)(F)F)S(=O)(=O)c3ccccc32)cc2c1OCO2
active: [10] 38.6 µM
not listed: [5] | [8]
inactive: all other assays above

Oc1ccc(O)cc1
active: [6] 28.8 µM | [7] 200 µM
not listed: [5] | [10]
inactive: all other assays above

CCOCCOCCO
not listed: [8] | [10]
inactive: all other assays above
